The results in this text go back to ChEMBL document CHEMBL4513216, “Probing the Open Global Health Chemical Diversity Library for Multistage-Active Starting Points for Next-Generation Antimalarials” (ACS Infect Dis, 2020).

Among all 65,000 compounds or so, about 2,100 (3.2%) showed an effect of 50% or more. The median lay at about -52%. What follows is part of a selection rich in strong results, with near analogues and random picks from the rest.

The assay deals with Plasmodium falciparum. The assay is described as follows: Screen against P. falciparum Asexual Blood Stage (ABS), at 5uM. The format is functional, Dd2. The following applies: tested at 5 uM.
As for `CCC1=NN2C(=N)C(=Cc3cccn3-c3cccc(Cl)c3)C(=O)N=C2S1`, the INHIBITION was found to be -39.1%.
To `c1ccc(OCC2CC2)c(CNC2CCc3ncnn3C2)c1` (stereo not given) belongs 51.2%; to `COc1ccc(-c2cccc(-c3ccn(CCCN(C)C)n3)c2)nn1`, -18.6%.
Turning to `COCCNC(=O)C1(Cc2ccccc2-c2ccncc2)CCOCC1`, the INHIBITION was -10.1%.
In the case of `COc1ccccc1OC1CN(C(=O)c2ccccc2C(C)=O)C1` it was -184%; in that of `CC(C)n1c2ccccc2c2c1cc(C(=O)NCCO)n2C(=O)N(C)C`, -69.4%; in that of `Cc1nc(CN2CCC3(CC2)CC(=O)N(C)c2ccccc23)cs1`, -87.3%.
In the case of `CN1CCOC(CNCCOc2ccc(C#N)cc2)C1` (stereo not given) it was -41.7%.
In the case of `CCc1nccn1CCC(=O)N1C[C@@H]2CC[C@H]1CN(C(=O)N(C)C)C2` it was -28.8%; in that of `CNc1cc(C)nc(N2C[C@@H](C(=O)O)[C@H](C3CC3)C2)n1`, -75.5%; in that of `COc1cc(CNCc2ccnc(N3CCCCC3)c2)cc(OC)c1`, 61.4%.
As for `c1ccc(OCCNC2CCN(c3ncccn3)CC2)cc1`, the INHIBITION is -15.2%.
To `COC[C@]1(O)CCN(C2CCN(c3ccc(Cl)cc3)CC2)CC1(C)C` belongs 34.4%; to `Cc1cnn(CCNCCCOc2ccc3c(c2)OCO3)c1`, 50.6%; to `CSc1ccc(-c2nc(CN3CCNCC3C)c(C)o2)cc1` (stereo not given), 35.1%.
To `CC(C)c1ncc(Cl)c(C(=O)N2CCN(C3CCCC3)CC2)n1` belongs -16.7%.
To `CN(C)C1CCC2(CCN(Cc3nccn3C)CC2)c2ccccc21` (stereo not given) belongs 24.3%; to `Cc1ccc(CN(CCCn2ccnc2)Cc2cc(F)ccc2F)s1`, 68.8%; to `COc1cc(F)c(NC(=O)N(C)Cc2cc(C)on2)cc1F`, -69.1%.
Consider `Cc1nc(C)n(CC2CCCN2Cc2nc(-c3cccs3)no2)n1` (stereo not given), for which the INHIBITION is on record as 23.3%.
To `c1cc(CN2CCCC2)cc(-n2ccnc2-c2ccncc2)c1` belongs 6.67%; to `Cc1cnn(CC(=O)N2CCC(Nc3ccc(C)nn3)CC2)c1`, 56.7%; to `Cc1cccc(CN2CCc3nnc(CN(C)C)n3CC2)n1`, -108%.
In the case of `CC(Cc1ccco1)NC(=O)Nc1ccc(N(C)C)nc1` (stereo not given), the INHIBITION amounted to -297%.
In the case of `N#Cc1ccc(C(=O)N2CCn3cc(CN4CCCCC4)nc3C2)cc1` it was -96.9%; in that of `O=C1N(Cc2cccc(F)c2F)CCCC1(O)CNCc1ccccc1` (stereo not given), 61.9%; in that of `Cc1csc(C(=O)N2CCC(O)(CN3CCc4ccccc4C3)C2)c1` (stereo not given), -1.9%.
Turning to `CN(C(=O)Cn1nc(-c2ccccc2)ccc1=O)C1CCS(=O)(=O)C1` (stereo not given), the INHIBITION is recorded as -30.2%.
To `CN(Cc1ccco1)[C@@H]1CN(Cc2nccs2)C[C@@H]2CCCO[C@@H]21` belongs 31.1%; to `O=C(CCSC1CCc2ccccc2NC1=O)NCCCO` (stereo not given), -7.35%; to `Cc1csc(NC(=O)c2cnc(C3CCCN(C)C3)cn2)n1` (stereo not given), -212%.
To `Cc1ccc(-c2nn(-c3cccc(F)c3)cc2CN(C)CCO)o1` belongs 50.5%; to `COCC(Nc1ncnc2c1CCNCC2)c1ccccn1` (stereo not given), -66.2%; to `COCCN1C[C@@H]2CC[C@H]1CN(C(=O)c1ccc(Cl)cc1)C2`, -61.5%.
As for `CN(C)c1nc(N)nc(CN2CCC(c3nc4ccccc4o3)CC2)n1`, the INHIBITION was 7.31%.
To `NCCC1CN(c2nc(-c3ccccc3)nc3c2CCNC3)CCO1` (stereo not given) belongs 66.1%; to `CC(C)[C@@H]1CN(Cc2ccsc2)C[C@H]1NS(=O)(=O)N(C)C`, 66.3%; to `Cn1ccnc1CN1C[C@@H](CN2CCC(CO)CC2)[C@@H](CO)C1`, -1.49%.
In the case of `COCCN(CCOC)C(=O)c1cnn(C)c1C` it was -57.9%.
`CN(C)S(=O)(=O)N1C[C@H]2CC[C@@H](C1)N(CCC(=O)NCc1ccco1)C2`: the INHIBITION is -109%.
To `CN1CCN(C(=O)c2occc2CN2C(=O)Cc3ccccc32)CC1` belongs 54.3%; to `c1cncc(-c2nccc(CN3CCCC3)n2)c1`, -151%; to `O=C1CC(c2ccc(C(=O)O)cc2)c2c(sc3c2CCCC3)N1` (stereo not given), -3.15%.
On to `CNS(=O)(=O)c1cccc(C(C)NCc2ccco2)c1` (stereo not given), for which the INHIBITION is recorded as 2.96%.
With `CN1CCC(Oc2ccc(-n3ccnc3-c3nccn3C)cc2)CC1`, the INHIBITION is on record as -33.1%.
To `COCCN(Cc1ccccn1)Cc1sccc1C` belongs -158%; to `CN(C)C(=O)N1CCC2(CCCN(CCOc3ccccc3)C2)C1` (stereo not given), 40.1%.
To `N#CCCN(CCN1CCOCC1)Cc1ccc(F)c(Br)c1` belongs 52.6%; to `Cc1ccc(CN(CCN(C)C)Cc2ncc[nH]2)s1`, -73.3%.
To `O=C(NC1CC(F)(F)C1)[C@]12COC[C@H]1CN(Cc1ccccc1)C2` belongs -96%.
On to `NC(=O)CN1CCCC(c2nccnc2Oc2cccc(F)c2)C1` (stereo not given), for which the INHIBITION was -47.7%.
With `Cc1oc(C)c(C(=O)NCc2ccccc2S(=O)(=O)N(C)C)c1C`, the INHIBITION is recorded as -57.1%.
For `CN(C)CCCn1ccc(-c2cccc(-c3ccccn3)c2)n1`, the INHIBITION worked out at 61%.
In the case of `CN1CCN(C(=O)[C@H]2C[C@@H]3CCN(c4ncc(F)cn4)C[C@@H]3O2)CC1` it was -116%; in that of `CN(Cc1ccoc1)C(=O)CN1C(=O)OC(C)(C)C1=O`, -47.7%.
With `N#CC1CCCN(c2ncnc3c2CCN(Cc2ccccc2)CC3)C1` (stereo not given), the INHIBITION is listed as -71.7%.
`c1ccc(COc2ccccc2CNC2CCc3ncnn3C2)cc1` (stereo not given): the INHIBITION is on record as 69.4%.
To `COC(=O)c1ccc(S(=O)(=O)NC2CNC(=O)C2)cc1` (stereo not given) belongs -28.8%; to `FC(F)(F)c1cccc(OC2CCN(Cc3ncc[nH]3)CC2)c1`, -23%.
In the case of `CC(C)(CNC1CCCN(Cc2ccccn2)C1)CN1CCOCC1` (stereo not given) it was -82.2%; in that of `COc1ccc(C2CCCCCN2CCCNS(C)(=O)=O)cc1` (stereo not given), 59.3%.
To `O=C1N[C@@H]2CCN(C(=O)C3CC3)[C@@H]2C(=O)N1c1ccc(F)cc1` belongs -99.9%; to `O=C(c1ccc2[nH]ccc2c1)N1CCCSCC1CN1CCCC1` (stereo not given), 21.3%; to `CCN1CCn2c(C)cnc2C12CCN(C(=O)N(C)C)CC2`, 53%.
Regarding `COc1nc2ccn(CCNc3cc(C)ccn3)c(=O)c2cc1C#N`, the INHIBITION was 51.7%.
For the molecule `Cc1cccc(-c2ccc(C(=O)N3CCSCC3)c(=O)[nH]2)c1`, the INHIBITION is listed as -14.2%.
Regarding `CC(C)(C)CN(CCC#N)C(=O)c1cccc(CC#N)c1`, the INHIBITION is -98%.
To `COCCN(Cc1sccc1C)C(=O)C1CCN(C(C)C)CC1` belongs 57.7%.
To `Cc1cccc(C(=O)N2CCC3(CC2)CC(c2cnn(C)c2)CO3)c1` (stereo not given) belongs -85.1%.
In the case of `c1ccc(-c2nc(CN3CCCCC3Cn3cncn3)co2)cc1` (stereo not given) it was -87.1%.
